# The whole screen tested about 200,000 compounds, of which about 1,600 (0.8%) were called active.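 Rule for the calls: active = plate Z-score above 3 for both tubulin-high and condensed-nucleus cell shares, with cell loss under 80%, at 10 µM; inactive = the rest, inconclusive results apart.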 Shown is part of a subset that was picked to be rich in actives.
# Experiment: tubulin staining increase by stabilizing compounds – imaging, high-content imaging, primary screen (AID 2205);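 for % tubulin-high responders: anti alpha tubulin signal scored within the nucleus-defined area of each cell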;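 for toxicity: 0% = mean cell density of plate MIN control wells and 100% = no cells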
# Conditions: HeLa tubulin immunostaining HCS, 24 h, at 10 µM; % Hoechst-high responders: measured here: nuclear condensation Hoechst responders, stronger effect = higher value; % tubulin-high responders: stronger effect = higher value; toxicity: measured here: cytotoxicity by cell density
SMILES,% Hoechst-high responders [%],% tubulin-high responders,toxicity [%]
O=C(O)CCn1cc(C=C2C(=O)NC(=S)NC2=O)c(-c2cccc(Br)c2)n1,1.76,1.65% (inactive),3.44
Cc1ccc(-c2cc(C(=O)N3CCC4(CC3)OCCO4)no2)cc1,2.17,2.98% (inactive),5.89
COc1cc(-n2c(=S)[nH]c3ccc(C)cc3c2=O)c(Cl)cc1Cl,23.7,12.4% (active),29
C[N+]12CN3CN(CN(C3)C1)C2,0.953,7.11% (inactive),4.73
Cc1cc(C)cc(NC(=S)NC2CC3CCCC(C2)N3Cc2cccs2)c1 (stereo not given),1.98,3.91% (inactive),8.8
Cc1cccc2c(CCN)c[nH]c12,2.2,2.61% (inactive),4.06
CC(Cc1cccs1)NCc1ccc(Cl)cc1 (stereo not given),2.36,3.24% (inactive),0.83
O=C(c1cc(-c2ccncc2)nc2ccccc12)N1CCC2(CC1)OCCO2,1.52,3.12% (inactive),6.16
Cc1cccc(-n2c(C)nc3cc(C(=O)N4CCC5(CC4)OCCO5)ccc32)c1,32.4,48.1% (active),34.2
CN1CCN(C(=O)COc2ccc(C(C)(C)C)cc2Br)CC1,1.35,1.46% (inactive),9.25
